“And” between values parts separate entries of the source, which are not always exact repeats. Identical values can stand only once. Records with an inconclusive call do not appear. A call without a number means that no potency is given here. The source holds several records for some structures; these can differ, active in one and inactive in another. The source made the active and inactive calls. The call rests on the fitted dose curve; in most records, active means well fitted curve in the direction sought with a large enough effect; inconclusive means small, poorly fitted or top-dose-only effect, or another doubt; inactive means no such curve, though single readings can be large; an effect the other way counts as inactive or inconclusive.
Columns and labels:
[1] = Primary qHTS for inhibitors of nuclear receptor binding SET domain protein 2 (NSD2) in an isogenic RCH-ACV NSD2 p.E1099K mutant (9B) (AID 1645876)
[2] = Primary qHTS for inhibitors of nuclear receptor binding SET domain protein 2 (NSD2) in an RCH-ACV wild type WT cells (2C) (AID 1645877)
Further: nearly all actives have a fitted effect of over 70% in size.
Potency means the concentration at half of the fitted maximal effect.

Compound	Potency [1]	Potency [2]
CCCCS(=O)(=O)N[C@@H](Cc1ccc(OCCCCC2CCNCC2)cc1)C(=O)O	inactive	inactive
CN1CCC[C@@H]1c1cccnc1	inactive	inactive
Cc1cc2c(cc1CC(=O)c1sccc1S(=O)(=O)Nc1onc(C)c1Cl)OCO2	inactive	inactive
CC(=O)OCC(=O)NCCCOc1cccc(CN2CCCCC2)c1	inactive	inactive
O=C(O)CCCCC(=O)O	inactive	inactive
Oc1cc(O)c2c(c1)O[C@H](c1ccc(O)c(O)c1)[C@H](O)C2	inactive	inactive
CN1C(CCl)Nc2cc(Cl)c(S(N)(=O)=O)cc2S1(=O)=O (stereo unspecified)	inactive	inactive
CCOc1ccc(Cc2nccc3cc(OCC)c(OCC)cc23)cc1OCC	2.37 µM (active)	2.37 µM (active)
CC(O)C(=O)O (stereo unspecified)	inactive	inactive
CC/C(=C(/CC)c1ccc(O)cc1)c1ccc(O)cc1	inactive	10.6 µM (active) and inactive
CC1=C(C(=O)O)N2C(=O)[C@@H](NC(=O)[C@H](N)c3ccc(O)cc3)[C@H]2SC1	inactive	inactive
CN=C(NC#N)Nc1ccc(C2=NNC(=O)CC2C)cc1 (stereo unspecified)	inactive	inactive
C=C1C[C@H]2[C@@H]3C=C(C)C4=CC(=O)CC[C@]4(C)[C@H]3CC[C@]2(C)[C@@]1(OC(C)=O)C(C)=O	23.7 µM (active)	4.22 µM (active)
CC(C)(Oc1ccc(Cl)cc1)C(=O)O	inactive	inactive
CCOC(=O)OC(C)OC1=C(C(=O)Nc2ccccn2)N(C)S(=O)(=O)c2ccccc21 (stereo unspecified)	inactive	inactive
O=S1(=O)c2cccc3cccc(c23)N1CCCN1CCN(c2ccc(F)cc2)CC1	inactive	inactive
CN(C)CCCOc1nn(Cc2ccccc2)c2ccccc12	9.44 µM (active) and 25.8 µM (active)	10.6 µM (active) and 14.5 µM (active)
COc1cc(C(=S)N2CCOCC2)cc(OC)c1OC	inactive	inactive
CCCCCCCCCCCCCCNCCO	7.5 µM (active)	7.5 µM (active)
CN(C)/N=N/c1nc[nH]c1C(N)=O	inactive	inactive
CN1CCN(C(c2ccccc2)c2ccccc2)CC1	inactive	inactive
OC(CCN1CCCCC1)(c1ccccc1)c1ccccc1	inactive	inactive

Compound	Potency [1]	Potency [2]
CN(C)CC/C=C1/c2ccccc2COc2ccc(CC(=O)O)cc21	inactive	inactive
Cc1ccccc1C(=O)Nc1ccc(C(=O)N2CCCC(N(C)C)c3ccccc32)cc1 (stereo unspecified)	5.78 µM (active)	inactive and 5.15 µM (active)
N[C@H](Cc1c[nH]c2ccccc12)C(=O)O	inactive	inactive
CC(=O)N(O)CCCCCNC(=O)CCC(=O)N(O)CCCCCNC(=O)CCC(=O)N(O)CCCCCN	7.5 µM (active) and 5.25 µM (active)	4.73 µM (active) and 4.68 µM (active)
COc1cc(-c2ccc(=O)[nH]n2)ccc1OC(F)F	inactive	inactive
COc1cc2c(cc1OC)[C@@H]1CC(=O)[C@@H](CC(C)C)CN1CC2	inactive	inactive
CC(=O)Oc1ccc(C(=C2CCCCC2)c2ccc(OC(C)=O)cc2)cc1	inactive	inactive
O=C1c2ccccc2C(=O)C1c1ccccc1	inactive	inactive
Cc1c(C(C)C)c(=O)n(-c2ccccc2)n1C	inactive	inactive
NC(CS)C(=O)O (stereo unspecified)	inactive	inactive
COc1cccc(OC)c1C(=O)N[C@@H]1C(=O)N2[C@@H]1SC(C)(C)[C@@H]2C(=O)O	inactive	inactive
CCOC(=O)COc1ccc2c(C)c(CCN(CC)CC)c(=O)oc2c1Cl	inactive	inactive
O=c1[nH]c(=O)n([C@H]2CCCO2)cc1F	inactive	inactive
CCCCCCCCCCCCCCCC[N+](C)(C)CC	0.335 µM (active)	0.299 µM (active)
N[C@@H](CCC(=O)N[C@@H](CS)C(=O)NCC(=O)O)C(=O)O	inactive	inactive
CN1[C@@H]2CC[C@H]1CC(OC(=O)c1c[nH]c3ccccc13)C2 (stereo partly specified)	inactive	inactive
Cc1onc(-c2c(Cl)cccc2Cl)c1C(=O)N[C@@H]1C(=O)N2[C@@H]1SC(C)(C)[C@@H]2C(=O)O	inactive	inactive
O=C(OCC(O)CO)c1ccccc1Nc1ccnc2cc(Cl)ccc12 (stereo unspecified)	16.8 µM (active)	23.7 µM (active)
OC[C@H]1O[C@@H](n2cnc3c(=S)nc[nH]c32)[C@H](O)[C@@H]1O	0.473 µM (active)	0.422 µM (active)
CC1(C)O[C@@H]2C[C@H]3[C@@H]4C[C@H](F)C5=CC(=O)C=C[C@]5(C)[C@H]4[C@@H](O)C[C@]3(C)[C@]2(C(=O)CO)O1	inactive	0.0166 µM (active)
Cc1cccc(C)c1NC(=O)CN1CCN(CCCC(c2ccc(F)cc2)c2ccc(F)cc2)CC1	23.7 µM (active)	11.9 µM (active)
